Drawing on PubChem BioAssay AID583 (Sanford-Burnham Center for Chemical Genomics, 2007), this text covers displacement for 24 compounds.

In all, about 140,000 compounds went through this assay and about 80 (0.06%) were called active. This excerpt belongs to a sample that is enriched for actives. Unmarked numbers belong to inactive results. No stated cut-off is given here; in the data, active means displacement above about 50%; inactive means the rest.

Heat shock 70 kDa protein 1A (Homo sapiens), sequence (P0DMV8 whole entry, looked up): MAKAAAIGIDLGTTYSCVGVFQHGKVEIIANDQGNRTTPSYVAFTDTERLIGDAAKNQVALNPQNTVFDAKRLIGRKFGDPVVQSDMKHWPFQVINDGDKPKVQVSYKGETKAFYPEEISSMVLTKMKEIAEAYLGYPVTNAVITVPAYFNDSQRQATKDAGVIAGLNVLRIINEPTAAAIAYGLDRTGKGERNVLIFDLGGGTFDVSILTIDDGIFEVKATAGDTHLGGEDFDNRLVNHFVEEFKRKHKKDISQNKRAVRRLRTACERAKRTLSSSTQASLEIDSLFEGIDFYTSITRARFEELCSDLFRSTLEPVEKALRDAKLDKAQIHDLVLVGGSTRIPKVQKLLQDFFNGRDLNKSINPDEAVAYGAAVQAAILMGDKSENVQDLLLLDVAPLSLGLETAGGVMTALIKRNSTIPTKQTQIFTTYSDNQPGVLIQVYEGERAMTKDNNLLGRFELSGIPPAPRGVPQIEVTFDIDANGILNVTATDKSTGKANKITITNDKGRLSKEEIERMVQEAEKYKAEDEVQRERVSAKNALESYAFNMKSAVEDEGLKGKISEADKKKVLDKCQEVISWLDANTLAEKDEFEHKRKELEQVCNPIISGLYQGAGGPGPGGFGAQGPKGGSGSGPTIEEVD

This assay addresses Heat shock 70 kDa protein 1A (Homo sapiens) (UniProt P0DMV8). As to the kind of experiment: Hsp70 inhibitors, probe displacement, primary screen, biochemical, fluorescence polarization (AID 583).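 Further: plate controls were vehicle for no effect and reference ligand for full effect.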 To be noted: mP, at 20 µM, stronger effect = higher value.
Take `Cc1c(C(=O)N2CCc3ccccc3C2)sc2nc(-c3ccccc3)cn12`: the displacement was 0.5%.
For `Nc1ccc(S(=O)(=O)O)c2cccc(S(=O)(=O)O)c12`, the displacement is 6.4%.
Consider `COCC(=O)Nc1nc(-c2ccccc2)c(C)s1`, for which the displacement is -1.9%.
As for `Cc1ccc(/C(N)=N/OC(=O)c2ccc(Br)cc2)cc1`, the displacement is 1.1%.
The result for `O=C1NC(=S)N(c2ccccc2F)C(=O)/C1=C/c1ccc(Sc2ccccc2)o1` reads 0.9%.
The result for `N/C(=N\OC(=O)c1cccc(Br)c1)c1cccnc1` reads 1.1%.
As for `O=C(c1ccc(N2CCN(C(=O)c3ccccc3Br)CC2)cc1)c1cccc(F)c1`, the displacement was 83.6% (active).
Under `CC(=O)Nc1ccc(N2C(=O)c3cc4ccccc4cc3C2=O)cc1` stands 5.1%; under `CC(C)(C)NC(=O)c1cccc(N2C(=O)c3cccc([N+](=O)[O-])c3C2=O)c1`, 1.9%.
On to `COc1cccc(C(=O)CSc2nnc(COc3cccc4cccnc34)o2)c1`, for which the displacement is 3.7%.
Turning to `CN(c1ccc(C(=O)NC2CC2)cc1)S(=O)(=O)c1ccccc1`, the displacement was 0.5%.
For the compound `COc1ccc(Cn2c3nc4ccccc4nc3c3c(=O)n(Cc4ccco4)c(C)nc32)cc1`, the displacement was 2.5%.
The result for `CCOc1ccc(C(=O)Nc2ccc(NC(=O)c3ccccc3Cl)cc2)cc1Br` reads -4.2%; that for `COc1cc(/C=C2/SC(=S)NC2=O)cc(Cl)c1OCc1ccc(Cl)cc1Cl`, 94.8% (active).
As for `COc1ccc2c(c1)C1C=CCC1C(C(=O)O)N2` (centres undefined), the displacement was 31.6%.
Turning to `O=C(CNC(=O)c1ccc(Cl)cc1Cl)c1ccccc1`, the displacement is 1.6%.
As to `Cc1ccc(C)n1-c1cc(C(=O)O)cc(C(=O)O)c1`, the displacement was 8.5%.
On to `CC(=O)OC(/C(O)=C(\C#N)c1nc2ccccc2[nH]1)c1ccccc1` (centres undefined), for which the displacement was -1.2%.
In the case of `Cc1ccc(C)n1-c1ccc(O)c(C(=O)O)c1`, the displacement was 98.2% (active).
As to `CCOC(=O)C(=O)Nc1ccc(NC(C)=O)cc1`, the displacement was 56.6% (active).
As to `Cc1c(C(=O)Nc2ccc(-c3nc4cc(Cl)ccc4o3)cc2)cccc1[N+](=O)[O-]`, the displacement was -7%.
Take `N#Cc1cc2c(nc1SCc1ccc(Br)cc1)CCCC2`: the displacement was -3.8%.
`O=C(O)c1cccc(N2C(=O)c3ccc(Br)cc3C2=O)c1`: the displacement was -5.6%.
On to `COc1ccc(OC)c(NC(=S)NC(NC(=O)Cc2ccccc2)C(Cl)(Cl)Cl)c1` (centres undefined), for which the displacement is -6.4%.
